PubChem BioAssay AID1159580 (chemical genetic matrix, 2015)
Values joined by “and” are separate entries in the source; they are usually repeats but may differ in a detail not shown here. Equal entries are not always repeated. The campaign covered roughly 5,500 compounds. About 2,000 (36%) were called active. Roughly 18% stayed inconclusive and do not appear here. Cut-off read from the data, not from the text of the source: active = normalized growth mostly below about 0.91 (no sharp cut-off); inconclusive = no clear call, values can overlap the other calls; inactive = mostly above about 0.92. Some of the results follow.

Assay: chemical genetic growth profiling, strain panel (AID 1159580);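 note: tested at 20 µM; growth read once vehicle control cultures reached saturation at 30 °C; 1 = growth at the plate median or of vehicle wells; lower values mean less growth of the strain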
Conditions: S. cerevisiae deletion strains, growth OD

Measured: normalized growth

COC(=O)C1=C(C)NC(C)=C(C(=O)OC)C1c1ccccc1[N+](=O)[O-]
active: locus YAL021C, strain ccr4, stronger effect = lower value 0.829 | locus YAL026C, strain drs2, stronger effect = lower value 0.812 | locus YAL030W, strain snc1, stronger effect = lower value 0.896 | locus YBL061C, strain skt5, stronger effect = lower value 0.9 | locus YBR009C, strain hhf1, stronger effect = lower value 0.863 | locus YBR023C, strain chs3, stronger effect = lower value 0.91 | locus YBR231C, strain swc5, stronger effect = lower value 0.836 | locus YBR279W, strain paf1, stronger effect = lower value 0.887 | locus YCL011C, strain gbp2, stronger effect = lower value 0.907 | locus YCL061C, strain MRC1 (second series), stronger effect = lower value 0.829 | locus YDL035C, strain GPR1, stronger effect = lower value 0.725 | locus YDL134C, strain PPH21, stronger effect = lower value 0.783 | locus YDL192W, strain arf1, stronger effect = lower value 0.85 | locus YDR069C, strain doa4, stronger effect = lower value 0.719 | locus YDR162C, strain NBP2, stronger effect = lower value 0.388 | locus YDR297W, strain sur2, stronger effect = lower value 0.854 | locus YDR318W, strain mcm21, stronger effect = lower value 0.827 | locus YDR392W, strain spt3, stronger effect = lower value 0.73 | locus YDR502C, strain sam2, stronger effect = lower value 0.876 | locus YEL003W, strain gim4, stronger effect = lower value 0.895 | locus YEL061C, strain CIN8, stronger effect = lower value 0.918 | locus YER015W, strain faa2, stronger effect = lower value 0.828 | locus YER167W, strain BCK2, stronger effect = lower value 0.894 | locus YFR010W, strain ubp6, stronger effect = lower value 0.864 | locus YGL086W, strain mad1, stronger effect = lower value 0.799 | locus YGL173C, strain kem1, stronger effect = lower value 0.729 | locus YGL248W, strain PDE1, stronger effect = lower value 0.787 | locus YGL253W, strain hxk2, stronger effect = lower value 0.878 | locus YGR135W, strain pre9, stronger effect = lower value 0.799 | locus YHR013C, strain ard1, stronger effect = lower value 0.83 | locus YHR027C, strain rpn1, stronger effect = lower value 0.734 | locus YHR129C, strain ARP1, stronger effect = lower value 0.903 | locus YHR200W, strain rpn10, stronger effect = lower value 0.88 | locus YIL066C, strain RNR3, stronger effect = lower value 0.609 | locus YIL073C, strain SPO22, stronger effect = lower value 0.319 | locus YJL164C, strain tpk1, stronger effect = lower value 0.743 | locus YJL166W, strain qcr8, stronger effect = lower value 0.825 | locus YJL187C, strain SWE1, stronger effect = lower value 0.901 | locus YJR043C, strain POL32, stronger effect = lower value 0.752 | locus YJR075W, strain HOC1, stronger effect = lower value 0.822 and 0.894
0.891 (active) and 0.969 (inactive): locus YHR030C, strain SLT2, stronger effect = lower value
inactive: locus YAL040C, strain CLN3, stronger effect = lower value 0.993 | locus YBR021W, strain FUR4, stronger effect = lower value 0.996 | locus YBR171W, strain sec66, stronger effect = lower value 0.975 | locus YBR229C, strain ROT2, stronger effect = lower value 0.998 | locus YCL016C, strain dcc1, stronger effect = lower value 0.943 | locus YCL029C, strain bik1, stronger effect = lower value 0.97 | locus YCL061C, strain MRC1, stronger effect = lower value 0.933 | locus YCL069W, strain vba3, stronger effect = lower value 0.947 | locus YCR088W, strain abp1, stronger effect = lower value 0.955 | locus YDL005C, strain med2, stronger effect = lower value 0.974 | locus YDL040C, strain nat1, stronger effect = lower value 0.98 | locus YDL074C, strain BRE1, stronger effect = lower value 0.905 | locus YDL101C, strain DUN1, stronger effect = lower value 1.01 | locus YDL185W, strain tfp1, stronger effect = lower value 0.938 | locus YDR001C, strain nth1, stronger effect = lower value 0.975 | locus YDR101C, strain arx1, stronger effect = lower value 0.963 | locus YDR137W, strain rgp1, stronger effect = lower value 0.953 | locus YDR159W, strain sac3, stronger effect = lower value 0.918 | locus YDR195W, strain ref2 0.999 | locus YDR334W, strain swr1, stronger effect = lower value 0.904 | locus YDR335W, strain msn5, stronger effect = lower value 0.969 | locus YDR363W, strain ESC2, stronger effect = lower value 0.992 | locus YDR388W, stronger effect = lower value 0.933 | locus YEL037C, strain rad23, stronger effect = lower value 0.934 | locus YEL061C, strain CIN8 (second series), stronger effect = lower value 0.966 | locus YER002W, strain NOP16, stronger effect = lower value 1 | locus YER016W, strain bim1, stronger effect = lower value 0.944 | locus YER110C, stronger effect = lower value 1 | locus YER111C, strain swi4, stronger effect = lower value 0.94 | locus YER155C, strain BEM2 (second series), stronger effect = lower value 0.987 | locus YER155C, strain BEM2, stronger effect = lower value 1.01 | locus YGL078C, strain dbp3, stronger effect = lower value 0.978 | locus YGL167C, strain pmr1, stronger effect = lower value 0.916 | locus YGL227W, strain vid30, stronger effect = lower value 0.988 | locus YGL240W, strain doc1, stronger effect = lower value 0.96 | locus YGR078C, strain PAC10, stronger effect = lower value 0.991 | locus YGR252W, strain gcn5, stronger effect = lower value 0.997 | locus YHR079C, strain IRE1 (second series), stronger effect = lower value 0.957 | locus YHR079C, strain IRE1, stronger effect = lower value 0.956 | locus YHR094C, strain hxt1, stronger effect = lower value 0.974 | locus YHR142W, strain chs7, stronger effect = lower value 0.894 | locus YIL125W, strain kgd1, stronger effect = lower value 0.948 | locus YIR030C, strain dcg1, stronger effect = lower value 0.992 | locus YJL092W, strain hpr5, stronger effect = lower value 0.945 | locus YJL095W, strain BCK1 (second series), stronger effect = lower value 0.933 | locus YJL095W, strain BCK1, stronger effect = lower value 1 and 0.958 | locus YJL115W, strain asf1, stronger effect = lower value 0.969 | locus YJL129C, strain trk1, stronger effect = lower value 0.89 | locus YJL134W, strain LCB3, stronger effect = lower value 0.963 | locus YJL154C, strain vps35, stronger effect = lower value 0.962 | locus YJL168C, strain set2, stronger effect = lower value 0.952 | locus YJL187C, strain SWE1 (second series), stronger effect = lower value 0.99 | locus YJR066W, strain TOR1, stronger effect = lower value 0.924
